Only some compounds are listed: those with a hit (about 4.4% of all), similar ones and a draw of the others.
tim23-1 inh: growth inhibitors of tim23-1 mutant yeast, primary screen, luminescence, uHTS | S. cerevisiae tim23-1 growth, BacTiter-Glo luminescence, 24 h | hit rate 1.3% among 330,000 | inhibition, % at 20 µM;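 active = growth inhibition of the mutant yeast at or above 50%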;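 note: temperature-sensitive mutant grown at 25 °C; plate controls were DMSO-treated mutant yeast for no effect and medium wells lacking yeast for full effect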
tim10-1 inh: growth inhibitors of tim10-1 mutant yeast, primary screen, luminescence, uHTS | S. cerevisiae tim10-1 ts strain growth, BacTiter-Glo, 24 h | inhibition, % at 20 µM | hit rate 2.2% among 330,000 | AID 463190, 2010;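 active = inhibition of at least 40%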;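 note: mutant grown at 25 °C; 0% = DMSO wells with yeast and 100% = wells holding no yeast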
PfHsp90 set2: growth inhibition of PfHsp90-expressing yeast, primary screen, antimalarial PfHsp90 inhibitor project, S. cerevisiae, BacTiter-Glo luminescence, single point, set 2; hit rate 0.32% among 310,000; AID 504621, 2011; inhibition, % at 9.4 µM; BacTiter-Glo ATP, 48 h; yeast lacking PDR1 and PDR3 efflux regulators;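 active = every replicate shows inhibition above about 80%, whatever the replicate mean, limit read from the data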;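 note: 0% = DMSO neutral controls and 100% = 20 µM radicicol positive controls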
Mot1-301 SUMO: yeast Mot1-301 growth rescue at high temperature, primary screen, SUMOylation pathway inhibitor project, S. cerevisiae, ATP luminescence, 38.5C; S. cerevisiae Mot1-301 growth rescue; percent above DMSO median, 100 means doubled; growth rescue, % at 18.8 µM; hit rate 1% among 320,000; AID 2716, 2010;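 active = every valid replicate shows activation above 250% relative to neutral control wells; inactive = the rest, any valid replicate at or below 250%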;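 note: OY570 slx delta 5 strain wells were the positive control but not used for scaling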
TIM10 inh: growth inhibitors of isogenic TIM10 control yeast, primary screen, counter-screen for tim10-1 yeast inhibitor project, luminescence, uHTS; S. cerevisiae TIM10 strain growth, BacTiter-Glo luminescence, 24 h; inhibition, % at 10 µM; hit rate 1.4% among 330,000; AID 463195, 2010;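 active = inhibition of 40% or more at the single tested concentration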;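 note: wild-type TIM10 isogenic control strain grown at permissive 25 °C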
Yeast Mot1 SUMO: growth restoration of Mot1-301 yeast on galactose, dose response, SUMO pathway inhibitor project, whole organism, S. cerevisiae, ATP luminescence, cherry-picked samples. shares compounds with Mot1-301 SUMO. S. cerevisiae Mot1-301 galactose growth, 24 h; -100 = growth of slx-deleted rescue strain. growth activity, percent, % at 42 µM. 2,300 tested, under 10 active;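 active = Signal drops as the depositor expects, and the fitted half-maximal dose is no more than ten times the top valid tested dose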;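 note: more negative values mean stronger growth rescue toward the control strain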
* hit, by the source's call; x = not tested or not shown; + = active, no number.

SMILES	tim23-1 inh	tim10-1 inh	PfHsp90 set2	Mot1-301 SUMO	TIM10 inh	Yeast Mot1 SUMO
CCn1cc(S(=O)(=O)Nc2ncccn2)cn1	4.3	-2.9	-19.2	-17.5	-1.8	x
COc1ccc2nc(NN=C(C)c3ccccn3)cc(C)c2c1	x	x	-1.8	x	x	x
O=C(CSc1n[nH]c(-c2ccncc2)n1)Nc1ccccc1Cl	-2.5	-1.2	8.4	-7.6	-6.2	x
CCC1=Nc2cc(C(=O)NCc3ccco3)ccc2Sc2ccccc21	26.0	10.4	1.9	397.2*	28.6	1.2
CCN(c1ccccc1)S(=O)(=O)c1ccc(Oc2ccc(C(C)=O)cc2OC)nc1	36.0	12.8	7.4	-3.4	-2.4	x
CC(=O)c1c(Nc2cccc(F)c2)oc(C)cc1=O	-4.8	3.0	3.1	951.5*	-11.0	-0.2
COc1ccc(CNC(=S)N2CCN(S(=O)(=O)c3cccc(F)c3)CC2)cc1	0.0	8.8	1.4	0.9	-8.1	x
Cc1nn(-c2ccccc2)c2c1C(c1ccc([N+](=O)[O-])cc1)C(C#N)=C(N)O2 (centres undefined)	11.6	8.6	-6.1	1.6	-1.6	x
O=C(NC(=S)Nc1ccc(F)c([N+](=O)[O-])c1)c1ccccc1F	18.0	35.5	12.5	0.1	12.3	x
O=C1NC[C@H](Cc2ccccc2)N(CC2CCN(CCc3ccc(-c4ccccc4)cc3)CC2)C1=O	x	x	9.3	x	x	x
Cn1cc(CCC(=O)NC2CC(C)(C)Cc3c2cnn3-c2ccc(F)cc2)cn1 (centres undefined)	12.2	14.8	4.8	x	5.7	x
CCOc1ccccc1NC(=O)C1COc2ccccc2O1 (centres undefined)	33.1	26.4	-14.8	-4.0	0.6	x
Cc1cc(C=O)c(C)c2c1[nH]c1ccccc12	x	x	-99.4	x	x	x
CCOc1ccc(Br)cc1S(=O)(=O)N1CCC(C(N)=O)CC1	-3.6	17.3	-10.9	438.1*	11.2	0.2
CC(=O)OCC(OC(C)=O)C(OC(C)=O)C(OC(C)=O)C(=O)Nc1ccccc1 (centres undefined)	11.2	-9.1	5.2	385.6*	9.9	-0.2
O=C(O)c1ccc(/C=N/NC(=O)c2cc(-c3ccc4c5c(cccc35)CC4)n[nH]2)cc1	9.2	8.5	28.4	+	20.9	0.3
Cc1nnc(C)n1/N=C/c1cc2ccccc2nc1Cl	13.5	10.4	0.0	607.7*	6.6	-0.3
CC(=O)N1CCc2cc(S(=O)(=O)CCC(=O)N3CCN(c4ccccc4)CC3)ccc21	7.9	-9.3	29.4	149.0	-2.8	x
COc1ccc2oc(=O)c(C(=O)NCc3ccco3)cc2c1	-7.9	-6.7	26.3	653.8*	-12.6	0.0
CC(C)OCCCn1c(-c2ccco2)nc2nc3ccccc3nc21	39.6	23.2	x	-1.1	9.4	x
COCCCn1c2nc3ccccc3nc2c2c(=O)n(Cc3ccc(Cl)cc3)cnc21	27.2	28.6	-2.6	425.4*	38.2	0.0
Cc1nc(N2CCN(c3ccccn3)CC2)c2c(C)c(C(=O)N3CCN(c4ccccc4F)CC3)sc2n1	x	x	-1.8	427.3*	x	0.3
COc1ccc(-c2cc(C3CC3)nc(N)c2C#N)cc1	24.4	26.9	-9.8	-8.4	22.0	x
CCN(CC)CCn1c2c(c(SCC(=O)Nc3cc(C)on3)nc1=O)CCCC2	-12.3	-14.1	-10.3	-11.2	1.9	x
COc1cc2c(cc1NC(=O)c1cccnc1)oc1ccccc12	21.9	18.5	21.7	554.6*	12.4	-1.2
SMILES	tim23-1 inh	tim10-1 inh	PfHsp90 set2	Mot1-301 SUMO	TIM10 inh	Yeast Mot1 SUMO
N#Cc1cc([N+](=O)[O-])cnc1NCC(O)CO (centres undefined)	0.2	4.6	72.1	493.8*	-5.6	0.3
COCc1nnc(NC(=O)CC(C)C)s1	19.7	18.0	-9.1	644.0*	0.0	0.4
CCC(CO)N=CC1=C(O)CC(C)(C)CC1=O (centres undefined)	7.0	-10.8	-14.1	0.5	-3.9	x
Cc1ccc(NC2c3ncccc3C(=O)N2C2CCCCC2)cc1C (centres undefined)	38.8	30.8	-8.0	394.7*	35.5	-0.7
COc1cc(C)c(Cl)c(C)c1S(=O)(=O)NCc1ccc2c(c1)OCO2	7.5	15.9	-15.1	383.6*	7.1	-1.2
CS(=O)(=O)N(CC(=O)N1CCc2ccccc2C1)c1ccccc1F	5.7	8.0	x	-4.6	11.0	x
c1ccc2c(C[C@@H]3CNCCN3CCCCC3CCCCC3)cccc2c1	16.1	-40.2	11.3	401.7*	8.8	-2.9
CC/C(=N\NC(=O)c1nnn(-c2nonc2N)c1-c1cccs1)c1ccccc1	12.8	-12.2	-24.1	370.6*	0.7	0.6
CCOC(=O)c1oc2ccccc2c1COC(=O)CNC(=O)c1cccc(C)c1	20.8	16.0	-16.8	984.1*	6.1	0.1
COc1cccc(NC(=O)CN(C)C(=O)c2ccccc2OCc2c(C)noc2C)c1	-8.2	-15.0	-6.2	+	-14.2	0.8
CNc1ncnc2c1ncn2[C@@H]1O[C@H](CO)[C@@H](O)[C@H]1O	-7.8	-8.5	2.5	1.8	4.1	x
CC(=O)c1c(N2CCCC2)[nH]c(-c2ccccc2)nc1=S	5.5	25.5	-24.1	25.8	26.1	x
CCCCNC(=O)N1CCC(CCC(=O)N(C)Cc2ccccc2)CC1	1.8	-8.9	11.9	374.6*	-6.3	-0.8
Cn1nc(C(=O)NCCc2ccc(Cl)cc2)c2c1-c1ccccc1S(=O)(=O)C2	-9.7	12.3	0.3	439.6*	-10.6	0.9
CCOc1ccc(C(=O)Nc2ccc(N3CCN(C)CC3)cc2)cc1[N+](=O)[O-]	2.9	-2.5	-9.8	690.5*	-9.7	0.6
CC(=O)Nc1sc2c(c1C(c1ccc(F)cc1)N1CCOCC1)CCCC2 (centres undefined)	33.0	33.6	4.4	385.2*	37.0	-0.3
O=C(N/N=C/c1ccncc1)NC12CC3CC(CC(C3)C1)C2	45.5	32.7	-13.1	-5.9	24.6	x
COc1ccc(NC(=O)[C@H](C)NC(=O)C2CCN(S(=O)(=O)c3ccc(C)cc3)CC2)cc1OC	-19.0	1.5	8.5	-15.5	1.4	x
COc1ccc(S(=O)(=O)N2CCCOC2CNC(=O)C(=O)NCCCN2CCOCC2)cc1C (centres undefined)	9.0	-5.0	15.6	415.5*	14.0	-0.9
N#C/C(=C/C=C/c1ccccc1)C(=O)Nc1ccccc1	28.2	14.5	11.7	-2.6	21.0	x

High-throughput results (PubChem BioAssay)
